We go through two molecules from PubChem BioAssay AID2284065 (EPA ToxCast).

The structures appear in SMILES notation. Calls of active or inactive are those of the source. How the source made its calls: active means hit-call score of the fitted dose curve at least 0.9, where 1 is the maximum; inactive means score below 0.9.

Chain of CYP2C8, CYP2C8 (gene 1558) (P10632 whole entry, looked up): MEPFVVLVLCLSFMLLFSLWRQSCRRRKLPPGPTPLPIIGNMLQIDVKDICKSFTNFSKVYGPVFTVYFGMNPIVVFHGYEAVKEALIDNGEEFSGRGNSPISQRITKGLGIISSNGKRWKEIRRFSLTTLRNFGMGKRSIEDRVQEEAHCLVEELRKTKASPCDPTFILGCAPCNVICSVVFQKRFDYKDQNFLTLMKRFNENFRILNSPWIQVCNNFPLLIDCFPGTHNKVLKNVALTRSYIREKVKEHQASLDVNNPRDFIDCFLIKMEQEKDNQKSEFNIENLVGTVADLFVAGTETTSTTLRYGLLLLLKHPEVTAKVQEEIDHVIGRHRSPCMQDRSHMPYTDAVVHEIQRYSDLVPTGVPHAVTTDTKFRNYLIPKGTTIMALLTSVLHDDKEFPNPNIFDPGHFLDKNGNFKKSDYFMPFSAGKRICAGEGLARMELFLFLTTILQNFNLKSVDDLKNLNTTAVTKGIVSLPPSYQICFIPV

In this assay the target is CYP2C8, CYP2C8 (gene 1558) (UniProt P10632). The assay can be described thus: ERF_FR_ADME_hCYP2C8: Eurofins (ERF) CYP450-related Enzyme Activity (ADME) Assay for CYP2C8. The protocol:
ERF_FR_ADME_hCYP2C8 is a biochemical, single-readout assay that uses extracted gene-proteins in a cell-free assay. Measurements were taken 0.16 hour after chemical dosing in a 96-well plate. See CYP2C8 inhibition (HLM, amodiaquine substrate).ERF_FR_ADME_hCYP2C8 is an assay component calculated from the ERF_FR_ADME_hCYP2C8 assay. It is designed to measure enzyme activity using a type of enzyme reporter as detected by peak area response of desethylamodiaquine with HPLC-MS/MS technology.Data from the assay component ERF_FR_ADME_hCYP2C8 was analyzed at the assay endpoint, ERF_FR_ADME_hCYP2C8, in the positive analysis fitting direction relative to acetonitrile as the negative control and baseline of activity. Using a type of enzyme reporter, loss-of-signal activity can be used to understand changes in enzymatic activity as they relate to gene CYP2C8. To generalize the intended target to other relatable targets, this assay endpoint is annotated to the cyp intended target family, where the subfamily is […].
Assay cells are incubated for 10 minutes at 37C with 10 uM amodiaquine.
Take `COc1cc(CCC(=O)CC(=O)CCc2ccc(O)c(OC)c2)ccc1O`: the AC50 is 1830 nM (active).

In the case of `CCCCC[C@H](O)CC(=O)CCc1ccc(O)c(OC)c1`, the AC50 is 2270 nM (active).

As usually defined, the AC50 is the concentration at which the activity in the assay is half-maximal.
